IDE exosite inh – insulin-degrading enzyme (human) exo-site inhibition. P14735. purified IDE, FL-6b probe fluorescence polarization; active compounds read low. z-score at 20 µM. actives 6.3% (n = 17,000). AID 1259349;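 active = z-score of -3 or lower, meaning strong loss of probe binding signal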;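 also: His-tagged human IDE residues 42-1019 made in E. coli with 30 nM FL-6b probe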
Target sequence (P14735 42-1019 limits assumed): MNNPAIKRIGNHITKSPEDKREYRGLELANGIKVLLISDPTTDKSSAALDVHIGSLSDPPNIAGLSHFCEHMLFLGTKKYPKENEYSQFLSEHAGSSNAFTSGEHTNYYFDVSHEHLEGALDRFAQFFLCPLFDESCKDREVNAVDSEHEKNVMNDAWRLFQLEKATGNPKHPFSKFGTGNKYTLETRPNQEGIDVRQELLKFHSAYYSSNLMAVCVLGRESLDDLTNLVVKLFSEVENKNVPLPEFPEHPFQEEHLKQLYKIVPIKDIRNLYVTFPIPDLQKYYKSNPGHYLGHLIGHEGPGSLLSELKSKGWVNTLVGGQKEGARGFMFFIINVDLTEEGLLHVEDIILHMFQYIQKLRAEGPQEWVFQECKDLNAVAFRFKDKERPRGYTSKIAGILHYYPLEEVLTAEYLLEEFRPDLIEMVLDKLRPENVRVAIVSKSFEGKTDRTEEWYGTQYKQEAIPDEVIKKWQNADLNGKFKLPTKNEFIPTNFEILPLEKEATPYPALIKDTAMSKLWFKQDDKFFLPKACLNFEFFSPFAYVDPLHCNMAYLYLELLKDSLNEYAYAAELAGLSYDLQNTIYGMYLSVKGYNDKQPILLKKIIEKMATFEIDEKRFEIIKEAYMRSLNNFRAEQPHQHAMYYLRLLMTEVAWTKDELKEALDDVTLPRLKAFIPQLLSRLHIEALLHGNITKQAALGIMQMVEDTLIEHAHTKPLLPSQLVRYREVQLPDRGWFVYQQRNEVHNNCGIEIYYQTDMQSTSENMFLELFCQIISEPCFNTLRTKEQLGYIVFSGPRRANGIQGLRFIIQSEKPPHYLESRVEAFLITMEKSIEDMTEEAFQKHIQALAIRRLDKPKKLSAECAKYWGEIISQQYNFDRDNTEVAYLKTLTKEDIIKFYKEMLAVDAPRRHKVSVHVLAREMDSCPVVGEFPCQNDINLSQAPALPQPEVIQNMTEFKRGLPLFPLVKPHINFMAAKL
* marks the source's active call; other numbers are inactive results. Shown is part of a subset that was picked to be rich in hits.

SMILES	IDE exosite inh
CCCNC(=O)N1C[C@@H]2N[C@H](C1)C2c1ccc(-c2ccc(OC)cc2)cc1 (stereo partly drawn)	-0.56
CCC(=O)N1[C@@H](CO)[C@@H]2c3ccccc3N(S(=O)(=O)c3ccc(F)cc3)C[C@@H]21	0.17
O=C(c1ccc(F)cc1)N1CCCCN2[C@H](CO)[C@H](c3ccc(/C=C/c4ccccc4)cc3)[C@H]2C1	-1.6
C/C=C/c1ccc([C@H]2[C@@H](CO)N(CCC)[C@H]2CNC(=O)CN2CCOCC2)cc1	0.61
CCS(=O)(=O)N1CC(=O)N2[C@@H](CO)[C@H](c3ccc(-c4ccccc4C)cc3)[C@@H]2C1	-5.8*
C[C@@H]1CN([C@H](C)CO)C(=O)CCCn2nncc2CO[C@@H]1CN(C)Cc1cccc(C(F)(F)F)c1	0.26
CCC(=O)N1CCCCN2[C@H](C1)[C@H](c1ccc(C#Cc3ccccc3)cc1)[C@@H]2CO	-4.6*
COCC(=O)N1CCC2(CC1)CN(Cc1ccccc1Cl)[C@@H](CO)c1[nH]c3cc(OC)ccc3c12	-3.6*
Cc1ccc(S(=O)(=O)Nc2cccc3c2O[C@@H](CN(C)C(=O)Nc2ccc(C(F)(F)F)cc2)[C@H](C)CN([C@H](C)CO)C3=O)cc1	-0.73
Cc1cccc(-c2ccc([C@@H]3[C@H]4CN(C(=O)c5cccnc5)CC(=O)N4[C@H]3CO)cc2)c1	-18*
CN(C)CC#Cc1ccc([C@@H]2[C@H]3CN(C(=O)Cc4cccnc4)CC(=O)N3[C@H]2CO)cc1	1.3
N#C[C@H]1[C@H](c2ccc(-c3ccccc3F)cc2)[C@H](CO)N1C(=O)c1ccccn1	-3.1*
O=C(c1cccnc1)N1CC(=O)N2[C@H](C1)[C@@H](c1ccc(-c3cccnc3)cc1)[C@@H]2CO	-1.9
O=C(C1CCC1)N1CC(=O)N2[C@@H](CO)[C@H](c3ccc(C#CCc4ccccc4)cc3)[C@@H]2C1	-0.22
COc1cccc(CN2[C@@H]3CNC[C@H]2[C@H]3c2ccc(-c3ccccc3OC)cc2)c1	-3.4*
Cc1ccc(-c2ccc([C@H]3[C@H]4CN(C(=O)Nc5cccc(F)c5)CC(=O)N4[C@H]3CO)cc2)cc1	2.2
CN(C)C(=O)c1cccc(-c2ccc(C3[C@H]4CNC[C@@H]3N4CC3CCCCC3)cc2)c1 (stereo partly drawn)	4
O=C(CC1CC1)N1CC(=O)N2[C@@H](CO)[C@H](c3ccc(-c4cccnc4)cc3)[C@@H]2C1	2.9
CCCNC(=O)N1C[C@@H]2N[C@H](C1)C2c1ccc(-c2ccc(F)cc2)cc1 (stereo partly drawn)	2.2
O=C(C1CC1)N1CC(=O)N2[C@H](CO)[C@H](c3ccc(C#CC4CCCC4)cc3)[C@H]2C1	1.7
COc1ccc(NC(=O)N2CCCCN3[C@H](CO)[C@H](c4ccc(-c5ccccc5C)cc4)[C@H]3C2)cc1	-4.3*
O=C(Cc1ccccc1)N1CC(=O)N2[C@H](CO)[C@H](c3ccc(C#CCc4ccccc4)cc3)[C@H]2C1	-4.3*
COc1ccccc1-c1ccccc1[C@H]1[C@@H](C#N)N(C(=O)CN(C)C)[C@H]1CO	-0.88
O=C(NC[C@@H]1N[C@@H](CO)[C@H]1c1ccc(-c2cccnc2)cc1)C1CCCC1	0.88
COc1ccccc1CN1[C@@H]2c3ccc(C4=CCCC4)c(=O)n3C[C@H]1[C@H](CO)[C@H]2C(=O)N(C)C	-0.7
SMILES	IDE exosite inh
OC[C@@H]1[C@@H](c2ccc(C#Cc3cccnc3)cc2)[C@@H]2CN(Cc3ccccc3F)CCCCN12	-0.035
CC(=O)N1CC(=O)N2[C@H](CO)[C@H](c3ccc(-c4ccc(C#N)cc4)cc3)[C@H]2C1	3.6
N#C[C@H]1[C@@H](c2ccc(C3=CCCC3)cc2)[C@H](CO)N1C(=O)C1CCC1	4.7
C/C=C/c1ccc([C@@H]2[C@H](CO)N[C@H]2CNS(=O)(=O)c2ccccc2)cc1	-0.7
O=C1CN(S(=O)(=O)Cc2ccccc2)C[C@H]2[C@@H](c3ccc(C#Cc4cccnc4)cc3)[C@@H](CO)N12	-5.8*
COc1cccc(CN2[C@@H]3CNC[C@H]2C3c2ccc(-c3ccc(C#N)cc3)cc2)c1 (stereo partly drawn)	0.55
COc1ccc(S(=O)(=O)Nc2ccc3c(c2)C(=O)N([C@H](C)CO)C[C@H](C)[C@H](CN(C)C(=O)Nc2c(C)noc2C)OCCCC[C@@H](C)O3)cc1	-0.13
O=C(C[C@H]1C=C[C@@H](NC(=O)Nc2cccc(F)c2)[C@H](CO)O1)NCC1CCCCC1	0.99
O=C(C1CCC1)N1CC(=O)N2[C@H](C1)[C@@H](c1ccc(C#CCc3ccccc3)cc1)[C@@H]2CO	-0.42
CC(C)C#Cc1ccc([C@@H]2[C@H]3CN(C(=O)Cc4cccnc4)CC(=O)N3[C@H]2CO)cc1	-1.3
CC(=O)N1CCCCN2[C@H](C1)[C@H](c1ccc(-c3cccc(C)c3)cc1)[C@@H]2CO	-5.3*
O=C(C1CCC1)N1CC(=O)N2[C@H](C1)[C@H](c1ccc(-c3cccnc3)cc1)[C@@H]2CO	0.94
C/C=C/c1ccc([C@H]2[C@@H](CO)N3C(=O)CN(Cc4ccc(C(=O)OC)cc4)C[C@H]23)cc1	2.7
COc1ccc(-c2ccc3n(c2=O)C[C@H]2[C@H](CO)[C@@H](C(=O)N(C)C)[C@@H]3N2Cc2cncnc2)cc1	1
C[C@H]1CC=CC[C@H](c2ccccc2)NC(=O)[C@H](C)N(C)C(=O)c2ccccc2O1 (mixture of isomers)	1.5
O=C(CN1CCOCC1)N1CCCCN2[C@H](CO)[C@@H](c3ccc(Br)cc3)[C@H]2C1	-0.73
CN(C)C(=O)c1cccc(-c2ccc([C@H]3[C@@H](CO)N4CCCCN(CC5CCOCC5)C[C@@H]34)cc2)c1	-0.15
O=C([C@@H]1[C@@H](CO)[C@@H]2Cn3c(cccc3=O)[C@@H]2N1C(=O)CC1CC1)N1CCc2ccccc2C1	1.1
O=C(c1ccccc1)N1CC(=O)N2[C@@H](CO)[C@H](c3ccc(-c4ccccc4)cc3)[C@@H]2C1	-2.6
COc1ccc2c3c([nH]c2c1)[C@@H](CO)N(Cc1ccc(Cl)cc1)CC31CN(S(C)(=O)=O)C1	0.86
Cc1cccc(-c2ccc([C@H]3[C@H](CO)N4CCCCN(Cc5ccncc5)C[C@@H]34)cc2)c1	-3.7*
O=C(C1CCC1)N1CC(=O)N2[C@H](C1)[C@@H](c1ccc(-c3cccnc3)cc1)[C@@H]2CO	-1.7
COc1ccc(C#Cc2ccc([C@H]3[C@@H](CO)N4CCCCN(S(=O)(=O)c5ccccc5)C[C@H]34)cc2)cc1	-1.2
O=C(C[C@@H]1C[C@@H]2c3cc(NS(=O)(=O)c4ccc(F)cc4)ccc3O[C@@H]2[C@H](CO)O1)NCCN1CCCCC1	1.7
O=C(C[C@@H]1CC[C@H]2[C@@H](COC[C@@H](O)CN2Cc2ccc(F)cc2)O1)NCCc1ccccc1	-0.55
SMILES	IDE exosite inh
CN1C(=O)c2cc(NC(=O)c3cccc(F)c3)ccc2OC[C@H]2O[C@H](CC(=O)NCC3CCCCC3)CC[C@@H]21	-1.7
O=C(Nc1ccc2c(c1)[C@@H]1C[C@H](CC(=O)N3CCOCC3)O[C@H](CO)[C@@H]1O2)Nc1ccccc1F	0.66
Cc1ccc(-c2ccc([C@H]3[C@@H](CO)N4CCCCN(C(=O)Nc5ccccc5)C[C@@H]34)cc2)cc1	0.98
CCCNC(=O)N1C[C@@H]2N[C@H](C1)C2c1ccc(-c2cccc(F)c2)cc1 (stereo partly drawn)	-0.44
Cc1ccccc1-c1ccc([C@H]2[C@H](CO)N3C(=O)CN(C(=O)c4ccncc4)C[C@@H]23)cc1	-7.4*
COC(=O)C[C@H]1C[C@@H]2c3cc(N)ccc3O[C@@H]2[C@H](CO)O1	-0.33
COCC(=O)N1CCCCN2[C@H](C1)[C@H](c1ccc(-c3ccc(OC)cc3)cc1)[C@@H]2CO	-0.9
N#C[C@H]1[C@@H](c2ccc(C#Cc3ccccc3F)cc2)[C@@H](CO)N1C(=O)C1CCCCC1	1.7
